Values joined by “and” are separate entries in the source; they are usually repeats but may differ in a detail not shown here. Equal values may be shown once. Compounds without any hit were thinned out: in the full panel of roughly 79,000, 15% have a hit. The source holds several records for some structures; these can differ, active in one and inactive in another. Active and inactive are the calls of the source. Cut-off read from the data, not from the text of the source: active = growth inhibition above about 70%; inactive = the rest.

The source of these data is PubChem BioAssay (NCI).

Assay [1] is described as follows: NCI Yeast Anticancer Drug Screen. Data for the rad50 strain (AID 155).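 Note: 0% = growth of vehicle-only cultures of the same strain.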 The following applies: S. cerevisiae rad50 strain growth inhibition, stronger effect = higher value. The method, boiled down:
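Relative growth inhibition (compound vs vehicle) was measured in yeast with a defined repair-gene alteration.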

Assay [2] is described as follows: NCI Yeast Anticancer Drug Screen. Data for the mec2-1 strain (AID 157). The following applies: S. cerevisiae mec2-1 strain, stronger effect = higher value. An outline of the steps:
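Compounds were applied to mec2-1 yeast cells. Their growth was then compared with that of vehicle-treated cultures to give growth inhibition.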

A short description of assay [3]: NCI Yeast Anticancer Drug Screen. Data for the sgs1 mgt1 strain (AID 161).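 Note: 0% = growth of cultures given vehicle only.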 To be noted: S. cerevisiae sgs1 mgt1 strain, stronger effect = higher value. An outline of the steps: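 Yeast cells carrying a defined DNA-repair defect were exposed to test compounds. Growth inhibition was measured relative to vehicle-treated controls.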
Assay [4] in a line: NCI Yeast Anticancer Drug Screen. Data for the cln2 rad14 strain (AID 165).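 Note: 0% = growth equal to vehicle treated cultures.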 The following applies: S. cerevisiae cln2 rad14 strain, stronger effect = higher value. The method, boiled down:
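Strain: cln2 rad14 yeast, altered in cell cycle control and DNA damage repair. Read-out: growth inhibition vs vehicle.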

Assay [5] can be described thus: NCI Yeast Anticancer Drug Screen. Data for the bub3 strain (AID 167). The following applies: S. cerevisiae bub3 mutant strain, stronger effect = higher value. An outline of the steps:
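Screening used yeast with an engineered genetic alteration affecting cell cycle control. Compound-exposed cultures were compared with vehicle cultures, and reduced growth was taken as inhibition.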

Assay [6] can be described thus: NCI Yeast Anticancer Drug Screen. Data for the wt2 strain (AID 169).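 Note: 0% = growth of vehicle-treated yeast cultures.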 To be noted: S. cerevisiae wt2 strain growth inhibition, stronger effect = higher value. An outline of the steps:
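Growth of compound-treated yeast is measured and expressed as inhibition relative to vehicle-only controls.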

A short description of assay [7]: NCI Yeast Anticancer Drug Screen. Data for the mlh1 rad18 strain (AID 175). To be noted: S. cerevisiae mlh1 rad18 strain growth inhibition, stronger effect = higher value. The method, boiled down: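 A repair-deficient yeast strain is exposed to test compound, and growth is scored relative to vehicle-treated controls.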
The mark [8] stands for this setting: at 5.0 µM (retest, dose inferred, filed as 0.5).
Where [9] appears, read: at 50.0 µM (retest, dose inferred, filed as 5.0).

With `c1ccc2nc3c(ccc4ccccc43)cc2c1`, the growth inhibition was 22% (inactive) in assay [1] (setting [8]); 31% (inactive) in assay [1] (setting [9]); 86% (active) in assay [1] (at 50.0 µM); 41% (inactive) in assay [2] (setting [8]); 45% (inactive) in assay [2] (setting [9]); 75.9% (active) in assay [2] (at 50.0 µM). In addition, the growth inhibition was -17% (inactive) in assay [3] (setting [8]); 94% (active) in assay [3] (setting [9]); 84.5% (active) in assay [3] (at 50.0 µM); 5% (inactive) in assay [4] (setting [8]); 91% (active) in assay [4] (setting [9]); 68.7% (inactive) in assay [4] (at 50.0 µM). The growth inhibition in assay [5] (setting [8]) is 0% (inactive); in assay [5] (setting [9]), 99% (active); in assay [5] (at 50.0 µM) it was 84% (active).
In the case of `CC[N+](C)(C)c1ccccc1`, the growth inhibition is 42% (inactive) in assay [1] (setting [8]); 90% (active) in assay [1] (setting [9]); 61.8% (inactive) in assay [1] (at 50.0 µM); 48% (inactive) in assay [2] (setting [8]); 93% (active) in assay [2] (setting [9]); 26.7% (inactive) in assay [2] (at 50.0 µM). Also, the growth inhibition is -40% (inactive) in assay [3] (setting [8]); 1% (inactive) in assay [3] (setting [9]); 48.2% (inactive) in assay [3] (at 50.0 µM); 46% (inactive) in assay [4] (setting [8]); 24% (inactive) in assay [4] (setting [9]); 17.9% (inactive) in assay [4] (at 50.0 µM). The growth inhibition in assay [5] (setting [8]) is -1% (inactive); in assay [5] (setting [9]) it was 28% (inactive); in assay [5] (at 50.0 µM), 74.2% (active); in assay [6] (at 1.2 µM) it was -24% (inactive); in assay [6] (at 3.7 µM), -23% (inactive); in assay [6] (at 11.0 µM), -25% (inactive). Besides, the growth inhibition was -16% (inactive) in assay [6] (at 33.0 µM); -24% (inactive) in assay [6] (at 100.0 µM); 45% (inactive) in assay [7] (setting [8]); 82% (active) in assay [7] (setting [9]); 28.9% (inactive) in assay [7] (at 50.0 µM).
As for `O=c1c(Cl)c(Cl)cnn1CCCl`, the growth inhibition in assay [1] (setting [8]) is 40% (inactive); in assay [1] (setting [9]), 92% (active); in assay [1] (at 50.0 µM), 74.9% (active); in assay [2] (setting [8]) it was 9% (inactive); in assay [2] (setting [9]), 48% (inactive); in assay [2] (at 50.0 µM) it was 17.6% (inactive). The growth inhibition is -1% (inactive) in assay [3] (setting [8]); 47% (inactive) in assay [3] (setting [9]); -15.6% (inactive) in assay [3] (at 50.0 µM); 6% (inactive) in assay [4] (setting [8]); 32% (inactive) in assay [4] (setting [9]); 7.15% (inactive) in assay [4] (at 50.0 µM). Moreover, the growth inhibition in assay [5] (setting [8]) is -6% (inactive); in assay [5] (setting [9]), 69% (inactive); in assay [5] (at 50.0 µM), -10.5% (inactive); in assay [7] (setting [8]), 15% (inactive); in assay [7] (setting [9]), 71% (active).
Turning to `COc1ccc(Cc2ccc(O)cc2)cc1`, the growth inhibition in assay [1] (setting [8]) was 41% (inactive); in assay [1] (setting [9]), 79% (active); in assay [1] (at 50.0 µM), 33.3% (inactive); in assay [2] (setting [8]) it was 40% (inactive); in assay [2] (setting [9]), 88% (active); in assay [2] (at 50.0 µM), 27.8% (inactive). Moreover, the growth inhibition in assay [3] (setting [8]) is -9% (inactive); in assay [3] (setting [9]) it was 47% (inactive); in assay [3] (at 50.0 µM), 52.8% (inactive); in assay [4] (setting [8]), 42% (inactive); in assay [4] (setting [9]) it was 8% (inactive); in assay [4] (at 50.0 µM), -20.9% (inactive). Further, the growth inhibition was -16% (inactive) in assay [5] (setting [8]); 49% (inactive) in assay [5] (setting [9]); 30.9% (inactive) in assay [5] (at 50.0 µM); -12% (inactive) in assay [6] (at 1.2 µM); -8% (inactive) in assay [6] (at 3.7 µM); -9% (inactive) in assay [6] (at 11.0 µM). For the same molecule, the growth inhibition in assay [6] (at 33.0 µM) is 6% (inactive); in assay [6] (at 100.0 µM), 11% (inactive); in assay [7] (setting [8]) it was 27% (inactive); in assay [7] (setting [9]), 54% (inactive); in assay [7] (at 50.0 µM), 28.8% (inactive).
For `CCCCCCCCCCCCOS(=O)(=O)O`, the growth inhibition in assay [1] (setting [8]) is -6% (inactive); in assay [1] (setting [9]) it was 29% (inactive); in assay [1] (at 50.0 µM) it was -13.1% (inactive) and 99% (active) and 25.1% (inactive); in assay [2] (setting [8]), -12% (inactive); in assay [2] (setting [9]) it was 2% (inactive); in assay [2] (at 50.0 µM), -36.6% (inactive) and 98.2% (active) and 32.4% (inactive). The growth inhibition in assay [3] (setting [8]) is -5% (inactive); in assay [3] (setting [9]) it was 28% (inactive); in assay [3] (at 50.0 µM), 6.3% (inactive) and 97% (active) and 36.8% (inactive); in assay [4] (setting [8]), 0% (inactive); in assay [4] (setting [9]) it was 36% (inactive); in assay [4] (at 50.0 µM), 1% (inactive) and 98.4% (active) and 7.2% (inactive). The growth inhibition in assay [5] (setting [8]) was -17% (inactive); in assay [5] (setting [9]), -20% (inactive); in assay [5] (at 50.0 µM) it was -29.6% (inactive) and 97% (active) and 23.4% (inactive).
Turning to `CC[C@@]1(OC(=O)C(N)CCCCN)C(=O)OCc2c1cc1n(c2=O)Cc2cc3ccccc3nc2-1` (stereo partly specified), the growth inhibition in assay [1] (setting [8]) is 92% (active); in assay [1] (setting [9]) it was 95% (active); in assay [1] (at 50.0 µM) it was 80.3% (active); in assay [2] (setting [8]) it was 44% (inactive); in assay [2] (setting [9]), 96% (active); in assay [2] (at 50.0 µM) it was 83.9% (active). Further, the growth inhibition in assay [3] (setting [8]) was 18% (inactive); in assay [3] (setting [9]), -11% (inactive); in assay [3] (at 50.0 µM), 77.1% (active); in assay [4] (setting [8]) it was 13% (inactive); in assay [4] (setting [9]), -36% (inactive); in assay [4] (at 50.0 µM), 45.5% (inactive). The growth inhibition in assay [5] (setting [8]) was 22% (inactive); in assay [5] (setting [9]), 30% (inactive); in assay [5] (at 50.0 µM) it was 64.1% (inactive); in assay [7] (setting [8]) it was 48% (inactive); in assay [7] (setting [9]), 91% (active).
For `Cc1c2ccccc2c(C=O)c2ccccc12`, the growth inhibition in assay [1] (setting [8]) was 40% (inactive); in assay [1] (setting [9]), 96% (active); in assay [1] (at 50.0 µM) it was 86.2% (active); in assay [2] (setting [8]) it was 44% (inactive); in assay [2] (setting [9]) it was 99% (active); in assay [2] (at 50.0 µM), 89% (active). The growth inhibition in assay [3] (setting [8]) was -13% (inactive); in assay [3] (setting [9]) it was 57% (inactive); in assay [3] (at 50.0 µM) it was 91.2% (active); in assay [4] (setting [8]), 50% (inactive); in assay [4] (setting [9]), 59% (inactive); in assay [4] (at 50.0 µM) it was 88.2% (active). The growth inhibition in assay [5] (setting [8]) is 2% (inactive); in assay [5] (setting [9]), 67% (inactive); in assay [5] (at 50.0 µM), 88.5% (active); in assay [6] (at 1.2 µM) it was -11% (inactive); in assay [6] (at 3.7 µM), -16% (inactive); in assay [6] (at 11.0 µM), -4% (inactive). Also, the growth inhibition was 23% (inactive) in assay [6] (at 33.0 µM); 93% (active) in assay [6] (at 100.0 µM); 40% (inactive) in assay [7] (setting [8]); 99% (active) in assay [7] (setting [9]); 87.4% (active) in assay [7] (at 50.0 µM).
`COc1ccc(CC(=O)c2ccc(O)cc2O)cc1`: the growth inhibition in assay [1] (setting [8]) was 30% (inactive); in assay [1] (setting [9]), 90% (active); in assay [1] (at 50.0 µM), 49.5% (inactive); in assay [2] (setting [8]), 38% (inactive); in assay [2] (setting [9]), 80% (active); in assay [2] (at 50.0 µM) it was 42.3% (inactive). For the same molecule, the growth inhibition was -22% (inactive) in assay [3] (setting [8]); 73% (active) in assay [3] (setting [9]); 54.8% (inactive) in assay [3] (at 50.0 µM); 64% (inactive) in assay [4] (setting [8]); 76% (active) in assay [4] (setting [9]); 52.2% (inactive) in assay [4] (at 50.0 µM). Also, the growth inhibition was -6% (inactive) in assay [5] (setting [8]); 71% (active) in assay [5] (setting [9]); 77.1% (active) in assay [5] (at 50.0 µM); -4% (inactive) in assay [6] (at 1.2 µM); -4% (inactive) in assay [6] (at 3.7 µM); -13% (inactive) in assay [6] (at 11.0 µM). Moreover, the growth inhibition in assay [6] (at 33.0 µM) is 14% (inactive); in assay [6] (at 100.0 µM) it was 91% (active); in assay [7] (setting [8]) it was 19% (inactive); in assay [7] (setting [9]), 97% (active); in assay [7] (at 50.0 µM) it was 53.1% (inactive).
